Compounds with a hit are over-represented: about 14% of the library has one in this group of screens.
USP30 inh – human USP30 deubiquitinase inhibition; 47,000 tested, 5.3% active; purified USP30, Ub-rhodamine cleavage fluorescence; AID 1645860; inhibition, % at 25 µM
USP28 block – inhibitors of human USP28 deubiquitinase; purified USP28, Ub-rhodamine cleavage fluorescence, 30 min; inhibition, % at 25 µM; 47,000 tested, 3% active; AID 1645857
USP17 block – blocks human USP17 ubiquitin-rhodamine cleavage. A8MUK1. purified USP17, Ub-rhodamine cleavage fluorescence, 3 h. inhibition, % at 50 µM. 47,000 tested, 6.5% active
Target sequence (A8MUK1 whole entry, looked up): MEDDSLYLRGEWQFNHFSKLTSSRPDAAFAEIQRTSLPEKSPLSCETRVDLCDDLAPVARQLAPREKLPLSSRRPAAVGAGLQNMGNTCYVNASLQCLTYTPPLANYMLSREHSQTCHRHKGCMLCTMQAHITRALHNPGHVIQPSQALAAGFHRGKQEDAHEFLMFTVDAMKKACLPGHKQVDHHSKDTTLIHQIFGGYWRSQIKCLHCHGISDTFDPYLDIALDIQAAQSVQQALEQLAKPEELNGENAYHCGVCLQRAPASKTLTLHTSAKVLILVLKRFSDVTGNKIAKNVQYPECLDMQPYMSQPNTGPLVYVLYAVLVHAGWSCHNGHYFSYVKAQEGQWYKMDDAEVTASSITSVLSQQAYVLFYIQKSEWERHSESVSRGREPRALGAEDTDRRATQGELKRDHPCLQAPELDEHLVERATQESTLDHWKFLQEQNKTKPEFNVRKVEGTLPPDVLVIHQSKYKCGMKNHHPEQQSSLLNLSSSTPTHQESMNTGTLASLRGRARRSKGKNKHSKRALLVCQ
USP8 inh – blocks human USP8 ubiquitin-rhodamine cleavage. 47,000 tested, 4.2% active. AID 1645853. purified USP8, Ub-rhodamine cleavage fluorescence, 30 min. inhibition, % at 20 µM
USP10 block – blocks human USP10 ubiquitin-rhodamine cleavage | Q14694 | purified USP10, Ub-rhodamine fluorescence, 60 min | inhibition, % at 20 µM | 47,000 tested, 1.1% active | AID 1645856
* hit, by the source's call; i = inactive; . = no result shown. No stated cut-off is given here; in the data, active means inhibition above about 30%; inactive means the rest.

SMILES	USP30 inh	USP28 block	USP17 block	USP8 inh	USP10 block
COC(=O)c1cc2c(ccn2C)n1CC(=O)N(C1CCCCC1)C1CCCCC1	-301.2	-80.0	-29.1	49.1*	-4.6
O=C(NCc1ccc2c(c1)OCO2)c1ccc(C2SCC(=O)N2Cc2ccco2)cc1 (centres undefined)	4.6	22.3	56.3*	35.8*	7.4
Cn1c(SCCOc2ccc(Cl)cc2)nnc1-c1ccc2c(c1)OCCO2	54.0*	27.3	18.2	9.6	6.5
COc1cc2c(C#N)c(N3CCCC3)nc3c2c(n1)NC(C)(c1ccc(-c2ccccc2)cc1)N3 (centres undefined)	i	0.6	-25.0	39.0*	-7.2
Cc1cc(N2CCOCC2)nc2ccc(NC(=O)CCC(=O)Nc3ccc(F)cc3)cc12	39.3*	11.8	60.4*	9.9	10.8
COc1ccc(Nc2cc(C(=O)NCc3cccnc3)c3ccccc3n2)cc1OC	13.9	8.0	39.6*	5.7	2.2
COc1cccc(C(=O)N(c2nc3ccccc3s2)c2c(C)cccc2C)c1	-4.8	-4.7	-1.5	5.2	7.5
COc1ccc(S(=O)(=O)N(Cc2ccco2)Cc2cc3ccccc3[nH]c2=O)cc1	42.0*	27.8	10.9	-16.2	25.1
O=C(Cn1c(=O)n(CC2CCC(C(=O)NC3CCCC3)CC2)c(=O)c2ccccc21)NCCC1=CCCCC1 (centres undefined)	40.2*	1.5	49.9*	23.5	34.2*
CCOc1cc2c(cc1OCC)C1CC(=O)N(c3ccc(F)cc3F)C(=O)N1CC2 (centres undefined)	-44.7	-4.3	-6.1	-12.0	-0.3
CCOc1ccc(C(=O)Oc2ccc(-n3cnnn3)cc2)cc1	11.4	-3.2	4.9	32.8*	18.2
CN(c1ccccc1)C1COC2(CCN(C(=O)CN3CCCCC3)CC2)C1 (centres undefined)	15.2	8.6	13.3	16.6	-0.4
Cc1nnc(Nc2cccc(C3CCCN(CC(N)=O)C3)n2)s1 (centres undefined)	30.1*	11.2	7.9	5.1	3.5
COc1ccc(CCNC(=O)c2cccc(N3C(=O)CCS3(=O)=O)c2)cc1	6.5	7.4	10.9	14.0	-2.0
Cn1c2ccccc2c(=O)c2c(=O)n(-c3ccccc3)c(-c3ccc(F)cc3)nc21	3.9	-9.4	42.6*	7.0	5.2
Nc1ncnc2sc(Nc3ccc([N+](=O)[O-])cc3)nc12	39.5*	32.7*	33.6*	50.4*	13.2
COc1ccc(NC(=O)CC(c2ccco2)n2cccc2)c(OC)c1 (centres undefined)	-131.1	-40.8	-27.7	-22.2	-1.4
COc1ccc(S(=O)(=O)N(Cc2cccnc2)Cc2cc3ccccc3[nH]c2=O)cc1	-25.8	-14.6	-20.9	-36.9	-0.5
O=c1[nH]c(CSc2ccc3c(c2)OCCCO3)nc2scc(-c3ccccc3)c12	-92.3	-16.5	-39.1	-40.8	-1.6
COCC(=O)N1CCCCCC1C1CCN(Cc2ccc(C#N)cc2)CC1 (centres undefined)	-89.7	-22.0	-32.7	-76.9	-7.5
CC1=C(C(=O)Nc2ccccn2)C(c2ccc(Cl)c(Cl)c2)n2ncnc2N1 (centres undefined)	16.8	12.2	.	23.8	4.1
O=C(c1ccco1)N1CCN(C(=O)c2cc3c(s2)CN(C2CC2)C3)CC1	-81.8	-9.6	5.5	1.0	-0.7
O=C(NCc1nnc(SCC(=O)N2CCc3ccccc32)o1)c1cccs1	-1.3	0.1	1.9	-2.4	4.2
Cn1c2ccccc2c(=O)c2c(=O)n(Cc3ccco3)c(-c3ccccc3F)nc21	-29.0	-11.4	9.2	89.8*	61.4*
COc1cc(NC(=O)c2ccc3c(c2)OCO3)ccc1-c1cc2ccccc2oc1=O	-18.9	43.2*	47.3*	69.3*	28.6
SMILES	USP30 inh	USP28 block	USP17 block	USP8 inh	USP10 block
Cc1nn(-c2ccccc2)c(C)c1C(=O)OCC(=O)Nc1cccc(C#N)c1	4.8	65.8*	8.2	19.0	-0.1
COc1cccc2cc(C(=O)Nc3ccc4c(c3)OCCO4)oc12	0.5	51.4*	0.7	0.0	6.9
O=C(Nc1ccccc1)c1ccn(COc2ccccc2F)n1	-5.0	25.3	-1.8	3.6	3.2
O=C(Nc1ccccc1F)c1ccc(C(=O)c2ccccc2)cc1	13.5	13.0	34.9*	-44.9	2.3
CC(=O)N1[C@@H]2CN(C(=O)c3cccc(=O)[nH]3)[C@@H]3CCCC[C@H]1[C@]3(C)C2	18.8	8.0	7.2	1.9	0.0
Cc1ccc(C2=NCCNC3=C2C(c2ccccc2F)N(c2ccccc2)C3=O)cc1 (centres undefined)	36.4*	13.0	3.7	2.0	0.3
COc1ccc(-c2nc(-c3nnn(Cc4cccc(F)c4)c3C)no2)c(OC)c1	31.7*	41.7*	-4.9	2.7	10.5
O=C(Nc1ccccc1)c1cc(-c2ccncc2)n[nH]1	24.5	23.6	-5.3	2.3	3.0
CCOc1ccc(C(=O)c2cc3c(CO)cnc(C)c3oc2=O)cc1	-2.5	-7.8	-0.8	-51.4	1.0
O=S(=O)(c1ccccc1)c1cnc(-c2ccccc2)nc1Oc1ccc(F)cc1F	36.2*	13.3	15.4	12.5	1.7
